Compound activity from PubChem.
Only some compounds are listed: those with a hit (about 1.2% of all), similar ones and a draw of the others.
RGS16-Gao HTS: modulators of RGS16 binding to Galphao, primary screen, biochemical, human proteins, multiplexed bead flow cytometry. bead-based flow cytometry RGS16-Galphao binding, fluorescence; actives lie on both sides. binding response (% of control), % at 10 µM. 220,000 compounds, 0.38% hits;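 further: Galphao activated by GDP with aluminum fluoride before binding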
Target sequence (O15492 whole entry, looked up): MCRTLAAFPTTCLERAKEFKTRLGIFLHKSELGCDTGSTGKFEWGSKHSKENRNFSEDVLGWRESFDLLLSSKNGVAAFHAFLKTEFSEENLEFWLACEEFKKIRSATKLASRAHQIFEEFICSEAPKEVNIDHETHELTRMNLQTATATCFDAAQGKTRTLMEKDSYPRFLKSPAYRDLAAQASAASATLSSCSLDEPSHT
Target sequence (P09471 whole entry, looked up): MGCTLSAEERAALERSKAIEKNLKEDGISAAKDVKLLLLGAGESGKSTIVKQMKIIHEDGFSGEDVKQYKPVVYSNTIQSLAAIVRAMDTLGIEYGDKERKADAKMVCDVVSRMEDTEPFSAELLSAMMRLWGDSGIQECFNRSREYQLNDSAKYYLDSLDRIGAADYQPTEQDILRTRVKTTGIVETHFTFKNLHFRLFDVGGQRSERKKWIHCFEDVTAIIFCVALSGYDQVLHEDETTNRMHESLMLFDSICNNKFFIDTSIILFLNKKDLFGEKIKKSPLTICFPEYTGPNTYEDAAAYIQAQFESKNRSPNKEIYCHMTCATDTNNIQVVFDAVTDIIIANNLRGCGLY
GSH fluor: compound fluorescence on glutathione beads, profiling panel, artefact control, biophysical, 488/530 nm, flow cytometry | fluorescence (KMESF) at 10 µM | GSH beads flow cytometry, compound fluorescence 488/530 nm; hits give high values | 190,000 compounds, 0.25% hits | AID 1776, 2009; in the data active means fluorescence above about 89;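 further: glutathione beads carrying GST-tagged Bcl family fusion proteins plus one bare bead set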
Avidin bead fluor: green autofluorescence of compounds with avidin beads – biophysical, 488/530 nm, flow cytometry, artefact control, profiling panel | compound fluorescence 488/530 nm; hits give high values | fluorescence (KMESF) at 10 µM | 220,000 compounds, 0.38% hits | AID 1775, 2009; in the data active means fluorescence above about 47
RGS4-Gao reg: modulators of RGS4 binding to Galphao, primary screen, biochemical, multiplexed bead flow cytometry; actives lie on both sides; binding response (% of control), % at 10 µM; 220,000 compounds, 0.33% hits; in the data active means binding response below about 49% or above about 150%; inactive means in between;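 further: fluorescent Galphao activated with aluminum fluoride binding bead-coupled RGS4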
Target sequence (P09471 whole entry, looked up): as above
RGS7-Gao reg: RGS7-Galphao binding modulators, primary screen, biochemical, multiplexed bead flow cytometry; 220,000 compounds, 0.35% hits; AID 1439, 2008; Guanine nucleotide-binding protein G(o) subunit alpha (Homo sapiens), P09471; actives lie on both sides; binding response (% of control), % at 10 µM; in the data active means binding response below about 49% or above about 150%; inconclusive means no clear call, values can overlap the other calls; inactive means in between;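 further: fluorescent Galphao held in activated GDP-AlF4 state binding bead-coupled RGS7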
RGS8-Gao: RGS8-Galphao binding modulators, primary screen, biochemical, multiplexed bead flow cytometry; actives lie on both sides; 220,000 compounds, 0.34% hits; Guanine nucleotide-binding protein G(o) subunit alpha (Homo sapiens), P09471; response (percent of control binding), % at 10 µM; in the data active means response below about 60% or above about 140%; inactive means in between;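 further: Galphao activated as the GDP aluminium fluoride complex binding bead-coupled RGS8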
RGS4-Gao HTS: modulators of RGS–Galpha-o binding, primary screen, biochemical, multiplexed beads, flow cytometry, RGS4/7/8/16/19. shares compounds with RGS16-Gao HTS. multiplexed bead flow cytometry. RGS4–Galpha-o binding response, % at 10 µM. 1,600 compounds, 99% hits. AID 1504, 2009;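 further: fluorescently labeled Galpha-o bound to GDP with aluminium fluoride binding biotinylated RGS beads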
Avidin counter: disruption of biotin probe capture by avidin, counter-screen for RGS protein interaction modulators, biochemical, flow cytometry, bead-based | shares compounds with RGS16-Gao HTS | streptavidin beads, fluorescein-biotin binding | inhibition, % at 10 µM | 1,700 tested, under 10 active;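 active means inhibition above 50%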;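 further: median green fluorescence of gated singlet beads compared with DMSO control wells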
RGS8-Gao confirm: RGS8-Galphao binding modulators, confirmation, biochemical, multiplexed bead flow cytometry, single concentration. shares compounds with RGS16-Gao HTS. bead-based flow cytometry RGS8-Galphao binding, fluorescence; actives lie on both sides. binding response (% of control), % at 10 µM. 1,700 compounds, 3% hits; in the data active means binding response below about 72% or above about 130%; inactive means in between;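 further: Galphao activated as GDP AlF4 complex before binding bead RGS8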
RGS7-Gao confirm: RGS7-Galphao binding modulators, confirmation, biochemical, multiplexed bead flow cytometry, single concentration; shares compounds with RGS16-Gao HTS; bead-based flow cytometry RGS7-Galphao binding; actives lie on both sides; response (percent of control binding), % at 10 µM; 1,700 compounds, 7.8% hits; in the data active means response below about 75% or above about 130%; inactive means in between;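 further: fluorescent Galphao activated with GDP and aluminum fluoride binding bead-coupled RGS7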
RGS16-Gao conf: modulators of RGS16-Galphao protein binding, confirmation, biochemical, single concentration, multiplexed bead flow cytometry; shares compounds with RGS16-Gao HTS; bead-based flow cytometry; actives lie on both sides; response (% of control binding), % at 10 µM; 1,700 compounds, 4% hits; AID 1838, 2009; in the data active means response below about 74% or above about 130%; inactive means in between;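 further: Galphao activated as the GDP aluminium fluoride complex binding bead-coupled RGS16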
RGS4-Gao confirm: modulators of RGS4-Galphao protein binding, confirmation, biochemical, single concentration, multiplexed bead flow cytometry; actives lie on both sides; binding response (% of control), % at 10 µM; 1,700 compounds, 4% hits; shares compounds with RGS16-Gao HTS; in the data active means binding response below about 74% or above about 130%; inactive means in between
RGS19-Gao single: regulators of RGS19-Galphao binding, confirmation, biochemical, single point, multiplexed bead flow cytometry | response (percent of control binding), % at 10 µM | shares compounds with RGS16-Gao HTS | bead-based flow cytometry RGS19-Galphao binding; actives lie on both sides | 1,700 compounds, 5% hits; in the data active means response below about 50% or above about 160%; inactive means in between
Hits are given with their value; 0 = inactive; ? = inconclusive; - = no result given; [ ] = dose if it differs, or a comment. Unless noted, how the calls were made is not given here.

SMILES	RGS16-Gao HTS	GSH fluor	Avidin bead fluor	RGS4-Gao reg	RGS7-Gao reg	RGS8-Gao	RGS4-Gao HTS	Avidin counter	RGS8-Gao confirm	RGS7-Gao confirm	RGS16-Gao conf	RGS4-Gao confirm	RGS19-Gao single
COc1ccccc1N1CCN(S(=O)(=O)c2ccc3c4c(cccc24)C(=O)N3C)CC1	-18.9	0	0	-21.1	-3.9	15.6	-	0	0	0	0	0	0
Cc1ccc(C2=N/C(=C\N3CCCCC3)C(=O)O2)cc1	204.3[activator]	0	89	197.7[activator]	168.6[activator]	0	-	0	0	0	0	0	0
CC(=O)Nc1cnc2ccccc2n1	0	0	102	0	181[activator]	0	113	0	0	0	0	0	0
COc1ccc(-c2cc(C(F)(F)F)nc(S(=O)(=O)CCCC(=O)Nc3cccnc3Cl)n2)cc1OC	0	0	0	0	0	0	-	-	-	-	-	-	-
CCCCCCn1c(SCC(=O)c2c(N)n(C)c(=O)n(C)c2=O)nc2ccccc21	0	0	0	0	0	0	-	-	-	-	-	-	-
CCOC(=O)N1CCN(C(=O)CN(Cc2ccc(Cl)cc2)S(=O)(=O)c2ccc(C)cc2)CC1	-	0	-	0	0	0	-	0	0	0	0	0	0
Cc1cc(C(=O)NNC(=S)Nc2ccccc2)nn1C	0	0	0	0	0	0	-	-	-	-	-	-	-
O=C(COC(=O)Cc1cccc(C(F)(F)F)c1)NC1CC1	6.5	0	0	15.6	12.1	11.8	-	0	0	0	0	0	0
NC(=O)c1ccc(NC(=O)c2cccc3c2OCCCO3)cc1	0	-	0	0	?	0	-	-	-	-	-	-	-
O=C(Nc1ccccn1)C(NS(=O)(=O)c1cccc2nsnc12)c1ccccc1 (stereo unspecified)	0	0	0	0	0	0	-	-	-	-	-	-	-
CCOc1ccccc1C(=O)Nc1cc(C(=O)NCC(C)C)ccc1Cl	0	0	0	0	0	0	-	-	-	-	-	-	-
CCOCCCNC(=O)C(NC(=O)Cc1cccs1)c1ccc(OC)cc1 (stereo unspecified)	0	0	0	0	?	0	-	-	-	-	-	-	-
CC(=O)N1CCc2cc(S(=O)(=O)NC(Cc3ccccc3)C(=O)Nc3cc(C)ccn3)ccc21 (stereo unspecified)	0	0	0	0	0	153[activator]	129	0	0	0	0	0	0
CCOC(=O)c1cnc(/N=C/N(C)C)s1	0	0	0	0	0	0	-	-	-	-	-	-	-
CCNC(=O)c1cc2ccccc2o1	11	0	0	10	15	16	-	0	0	0	0	0	0
O=C(Nc1ccccc1)N1CCCN(c2ccc(C(F)(F)F)cc2[N+](=O)[O-])CC1	21	-	0	23	?	41	-	0	0	0	0	0	0
CCOC(=O)CC(NC(=O)CCc1c(C)nc2ncnn2c1C)c1ccc(C)cc1 (stereo unspecified)	0	0	0	0	0	0	-	-	-	-	-	-	-
COc1ccccc1OCCSc1nc(C)c(Cc2ccccc2)c(=O)[nH]1	0	-	0	0	?	0	-	-	-	-	-	-	-
O=C(NCCc1ccccc1)c1ccco1	0	0	0	0	0	0	-	-	-	-	-	-	-
Cc1oc2ccc(O)c(CN(C)C)c2c1C(=O)c1ccccc1	0	0	0	0	0	152.9[activator]	123.2	0	0	0	0	0	0
CC(C)c1ccc2oc3nc(N)c(C(=O)O)cc3c(=O)c2c1	0	0	0	0	0	0	-	-	-	-	-	-	-
Cn1c(=O)c2c(nc(N3CCc4ccccc4C3)n2Cc2ccccc2F)n(C)c1=O	0	0	0	0	0	0	-	-	-	-	-	-	-
Cc1cc(NC(=O)C2CCCCC2)n(-c2nc3ccccc3[nH]2)n1	0	0	0	0	0	0	-	-	-	-	-	-	-
CCCN1CCC(=NNc2ccc(C(=O)O)cc2)CC1	0	0	0	0	?	0	-	-	-	-	-	-	-
O=C(O)[C@H]1Cc2ccccc2CN1S(=O)(=O)c1ccc(F)cc1	0	-	0	0	?	0	-	0	0	0	0	0	0
SMILES	RGS16-Gao HTS	GSH fluor	Avidin bead fluor	RGS4-Gao reg	RGS7-Gao reg	RGS8-Gao	RGS4-Gao HTS	Avidin counter	RGS8-Gao confirm	RGS7-Gao confirm	RGS16-Gao conf	RGS4-Gao confirm	RGS19-Gao single
CCCCCNCc1ccc(OCc2ccc(Cl)nc2)c(OC)c1	265.6[activator]	0	0	0	0	0	116.1	0	0	0	0	0	0
COCC(=O)NC1(c2nnnn2CCOC(=O)Nc2ccc(Cl)cc2)CCCCC1	0	0	68	0	255[activator]	0	116	0	0	0	0	0	0
CS(=O)(=O)N(CC(=O)Nc1ccc2c(c1)OCCO2)Cc1ccccc1	0	0	0	0	0	0	-	-	-	-	-	-	-
COc1cccc(-c2cc(C(F)(F)F)n3nc(C(=O)N4CCCCC4c4cccnc4)cc3n2)c1 (stereo unspecified)	0	0	0	0	0	0	-	-	-	-	-	-	-
Nc1[nH]nc2nc(N3CCCC3)nc(-c3ccccc3)c12	0	0	0	0	0	0	-	-	-	-	-	-	-
CCOc1ccc(S(=O)(=O)N/N=C(\C)C2CCCCC2)cc1	14	0	0	0	0	0	101	0	0	0	0	0	0
CCOC(=O)CCC(=O)Nc1cccc([N+](=O)[O-])c1	0	0	0	0	0	0	-	-	-	-	-	-	-
